Marburg entry inh: Marburg virus entry inhibition; Potency, µM (highest dose often 37.8 µM), without a hit: top-dose activity change, negative = inhibition, most hits filed as inhibitors; Marburg virus pseudotyped entry inhibition, cell reporter; AID 540276; hit rate 1.8% among 300,000; calls by dose curve; tested in HEK293 cells
Lassa entry inh: Lassa virus entry inhibition | Lassa virus pseudotype entry inhibition, cell reporter | Potency, µM (titrated, usually from 37.9 µM), inactives show at the highest dose activity change, negative = inhibition, hits mostly inhibitors | hit rate 1.2% among 300,000; calls by dose curve; tested in HEK293 cells; further: nearly all actives have a fitted effect of over 50% in size
Vaccinia mCherry: vaccinia inhibition (mCherry reporter). Vaccinia virus mCherry reporter infection, fluorescence. Potency, µM (titrated, usually from 36.5 µM), without a hit: at the top dose activity change, negative = inhibition, actives largely listed as inhibitors. hit rate 0.63% among 310,000. AID 720579; calls by dose curve; tested in A549 cells; further: nearly all actives have a fitted effect of over 35% in size
FMDV antiviral: blocks foot and mouth disease virus. FMDV antiviral cell-based qHTS. Potency, µM (highest dose often 57.9 µM), without a hit: at the highest dose activity change, negative = inhibition, most hits filed as inhibitors. hit rate 1.2% among 410,000; calls by dose curve; tested in HEK293T cells; further: read-out not given here; nearly all actives have a fitted effect of over 45% in size
Vaccinia Venus: vaccinia inhibition (Venus reporter). Vaccinia virus Venus reporter expression, fluorescence. hit rate 0.46% among 330,000. Potency, µM (top dose mostly 36.5 µM), inactives show at the highest dose activity change, negative = inhibition, hits mostly inhibitors; calls by dose curve; tested in A549 cells; further: nearly all actives have a fitted effect of over 30% in size
Starred values were filed as active, the others as inactive; i = inactive; ? = inconclusive; / = no result shown; ! = not confirmed by another sample; [ ] = dose if it differs, or a comment. Shown are actives, neighbours in structure and some others; about 3.2% of the full set was active somewhere. On the % scale 0 is the no-effect control and ±100 the full control effect; potency means the concentration at half of the fitted maximal effect.

SMILES	Marburg entry inh	Lassa entry inh	Vaccinia mCherry	FMDV antiviral	Vaccinia Venus
CC(C)(C)NC(=O)C(c1ccc(F)cc1)N(Cc1cccs1)C(=O)c1ccc(CN2CCOCC2)o1 (configuration not stated)	2.8µM*	8%	-22%	9%	-18%
CC(C)NC(=O)NC1N=NC(Nc2ccc(Cl)cc2)=N1 (configuration not stated)	1%[46.1 µM]	/	/	/	/
COc1ccc(OC)c(-c2ccc(O)c(CN3CCc4c([nH]c5ccccc45)C3)c2)c1	/	/	-9%	-11%	-7%
CCCc1cnc2c(c1SCC(=O)N1CCC(C)CC1)c(=O)n(C)c(=O)n2C	/	-8%[46.1 µM]	-9%	-22%	-7%
COCc1c(C(=O)N2CCN(C3CCCC3)CC2)cnn1-c1ncc2c(n1)-c1ccccc1CCC2	/	/	-22%	-8%	-1%
CCOC(=O)c1cccc(NC(=O)Nc2cc(OC)ccc2OC)c1	?	16µM*	-26%	?	?
CCc1ccc(Nc2ncnc3nc[nH]c23)cc1	?	?	-9%	2%	0%
CC(C)CNC(=O)c1ccccc1C(=O)NC1(C(=O)NCC(C)C)CCCC1	11%	15%	-7%	1%	-3%
COc1cc(CNCCc2c[nH]c3ccccc23)ccc1OCc1ccc(F)cc1	?	-21%	10µM*	-7%	?
COc1ccc(CCNc2ccc(C(CC(N)=O)NC(=O)c3ccc(Br)cc3)cc2[N+](=O)[O-])cc1 (configuration not stated)	/	/	-19%	-25%	13µM*
O=C(CSc1nc2ccccc2[nH]1)N1CCN(c2ccc(F)cc2)CC1	-2%	-15%	-30%	?	-14%
C[C@]12CC[C@H](O)C[C@H]1CC[C@@H]1[C@@H]2CC[C@]2(C)[C@@H](C3=CC(=O)OC3)CC[C@]12O	/	/	?	-17%	1.1µM*
COCC(C)n1c(SCc2cc(=O)n3cc(C)ccc3n2)nc2ccccc2c1=O (configuration not stated)	5µM*	6.3µM*	-10%	-29%	4%
Cc1ccc2c(c1)C(N1CCN(C)CC1)=Nc1cccnc1N2	11µM*!	8%	/	/	/
COc1ccc(OC)c(NC(=O)c2nc(S(=O)(=O)Cc3ccccc3)ncc2Cl)c1	?	?	-1%	7.1µM*	-8%
CNC(=O)[C@@H]1C[C@H](Sc2nc3ccccc3[nH]2)CN1Cc1cccc(C(F)(F)F)c1	/	/	-9%	-9%	-6%
O=C1NCN(c2ccccc2)C12CCNCC2	0%	0%	/	?	/
Cn1nc(-c2ccccc2)nc2c(=O)n(C)c(=O)nc1-2	/	/	1µM*	/	1µM*
COc1ccccc1N(C)S(=O)(=O)c1ccc(C(=O)Nc2ccncc2)cc1	?	-20%	i	32µM*	-18%
CC1(C)CC(=O)c2cc(C(=O)Nc3cccc4ccccc34)c(=O)[nH]c2C1	/	/	-19%	/	-22%
CC(C)(C)OC(=O)N1CCN(c2nc(-c3cccs3)nc3ccccc23)CC1	/	/	i	/	-13%
Cc1ccc(NC(=O)CSc2nnc3c(n2)[nH]c2ccccc23)cc1	2%[46.1 µM]	2%[46.1 µM]	-2%	6%	0%
Cc1ccc(NC(=O)c2cc([N+](=O)[O-])ccc2N2CCOCC2)cc1C	7.1µM*	-14%[46.1 µM]	-17%	2%	-13%
C[C@H]1CCC[C@@H](O)CCC/C=C/c2cc(O)cc(O)c2C(=O)O1	?	-50%[14.3 µM]	?	3.5µM*	?
CO/N=C(\CCC(=O)O)c1cccs1	/	/	/	-6%	/
SMILES	Marburg entry inh	Lassa entry inh	Vaccinia mCherry	FMDV antiviral	Vaccinia Venus
NC(=S)N/N=C1\CC(n2nnn(-c3cccc(Cl)c3)c2=S)C2COC1O2 (configuration not stated)	?	-14%	11µM*	-20%	?
Nc1nc(CCl)nc(N(c2ccccc2)c2ccccc2)n1	?	?	?	32µM*	-36%
COc1ccc(N(CC(=O)NCCc2ccccc2)S(=O)(=O)c2ccc(OC)c(OC)c2)cc1	/	6.3µM*	-3%	-6%	1%
COC(=O)C1=CN(c2ccc(OC)cc2)C=C(C(=O)OC)C1c1cc(OC)c(OC)cc1OC	-9%	0.63µM*	-5%	-14%	-7%
COc1ccccc1-c1csc(NC(=O)c2ccc(N3C(=O)CCC3=O)cc2)n1	/	/	/	18µM*	/
COC(=O)c1cc(NC(=O)c2ccc(Cn3cc(Cl)cn3)o2)cc(C(=O)OC)c1	?	-4%	-12%	?	-2%
CCOC(=O)c1c(-c2ccc(C)o2)csc1NC(=S)NC(=O)c1ccccc1Br	-18%	26%[14.3 µM]	-5%	-6%	-22%
O=C(CCN1C(=O)/C(=C/c2ccccc2Cl)SC1=S)NNC(=O)c1cccnc1	?	2%	-2%	-9%	-21%
Cc1cc(-c2nnc3n2N=C(c2ccc(-c4ccccc4)cc2)CS3)n[nH]1	?	?	11µM*	?	?
CCOC(=O)C1(CCc2ccccc2)CCN(Cc2cccc3c2OCO3)CC1	13µM*	?	-21%	?	-13%
CCOCCCNC(=O)c1cn(CC)c2ccc(S(=O)(=O)N(C)C3CCCCC3)cc2c1=O	/	/	/	-10%	/
N#Cc1c(Nc2ccccc2)[n+]([O-])c2ccc(Cl)cc2[n+]1[O-]	?	3.2µM*	-15%	-13%	?
O=c1c2c(nc3c(-c4ccc(Cl)cc4)c[nH]n13)CCCC2	?	10µM*	?	22µM*	4.5µM*
COc1ccc(/C=C/C(=O)NC(=S)NNC(=O)c2ccco2)cc1OC	/	/	/	-14%	/
CNC(=O)NC1CCCC(C2=NC(C)=NCC2)C1 (configuration not stated)	5%	/	/	/	/
CCCC(=O)NC(c1ccc(Cl)cc1Cl)c1ccc2cccnc2c1O (configuration not stated)	2.2µM*	?	?	-12%	?
Cc1ccc(NC(=O)c2sc(Cl)nc2C)c(C)c1	1%	2%	11µM*	23%	?
COc1ccc(-n2c(Cc3ccccc3)nnc2SCc2nc(-c3cccs3)no2)cc1	-24%[46.1 µM]	-23%[46.1 µM]	10%	-11%	10%
COc1ccc(S(=O)(=O)Nc2ccc(Cc3ccncc3)cc2)cc1OC	1.4µM*	?	?	-17%	-30%
CCN(CC)c1ccc(/C=C2\NC(=O)NC2=O)cc1	-13%	-4%	-24%	2%	-15%
COc1ccc(/C=N/NC(=O)CSc2nnc(CCCc3ccc(OC)c(C)c3)o2)cc1	?	7.9µM*	/	-27%	?
CCc1ccc(C2c3c(n[nH]c3C)C(=O)N2c2ccc(C)cc2)cc1 (configuration not stated)	-2%[46.1 µM]	-17%[46.1 µM]	-14%	25%	-4%
COc1cc(=O)n2c(c1C(=O)N(C)Cc1cscn1)CCN(C(=O)c1cccc(C)c1C)CC2	/	/	i	10%	-10%
